The source made the active and inactive calls. Rule for the calls: active = hit-call score of the fitted dose curve at least 0.9, where 1 is the maximum; inconclusive = response in the unintended direction; inactive = score below 0.9.
What follows are compounds tested against human CYP1A2, CYP1A2 (gene 1544) (UniProt P05177) (assay: NVS_ADME_hCYP1A2: NovaScreen (NVS) CYP450-related Enzyme Activity (ADME) Assay for human CYP1A2 (AID 2283102);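 for AC50: potency for inhibition since loss of fluorescence marks reduced CYP1A2 activity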).
Sequence of human CYP1A2, CYP1A2 (gene 1544) (P05177 whole entry, looked up): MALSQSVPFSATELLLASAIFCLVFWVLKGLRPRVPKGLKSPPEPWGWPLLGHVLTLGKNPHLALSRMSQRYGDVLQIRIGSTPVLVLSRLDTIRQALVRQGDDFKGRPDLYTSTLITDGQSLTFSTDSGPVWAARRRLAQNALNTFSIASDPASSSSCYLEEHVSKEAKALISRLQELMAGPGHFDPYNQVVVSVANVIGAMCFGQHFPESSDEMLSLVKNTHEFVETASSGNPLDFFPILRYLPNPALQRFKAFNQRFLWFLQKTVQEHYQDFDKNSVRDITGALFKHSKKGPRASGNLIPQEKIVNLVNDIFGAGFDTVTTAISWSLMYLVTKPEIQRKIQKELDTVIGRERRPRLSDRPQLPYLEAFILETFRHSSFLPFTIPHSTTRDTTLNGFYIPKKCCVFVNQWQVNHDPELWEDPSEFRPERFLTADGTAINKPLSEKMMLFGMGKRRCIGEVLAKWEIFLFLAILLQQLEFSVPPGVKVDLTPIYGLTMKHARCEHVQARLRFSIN
Method: NVS_ADME_hCYP1A2 is a biochemical, single-readout assay that uses extracted gene-proteins from insect cells in a cell-free assay. Measurements were taken 0.5 hour after chemical dosing in a 96-well plate.NVS_ADME_hCYP1A2 is one of one assay component(s) measured or calculated from the NVS_ADME_hCYP1A2 assay. It is designed to make measurements of enzyme activity, a form of enzyme reporter, as detected with fluorescence intensity signals by Fluorescence technology.Data from the assay component NVS_ADME_hCYP1A2 was analyzed into 1 assay endpoint. This assay endpoint, NVS_ADME_hCYP1A2, was analyzed in the positive analysis fitting direction relative to Acetonitrile as the negative control and baseline of activity. Using a type of enzyme reporter, loss-of-signal activity can be used to understand changes in the enzymatic activity as they relate to the gene CYP1A2. Furthermore, this assay endpoint can be referred to as a primary readout, because this assay has produced multiple assay endpoints where this one serves a enzymatic activity function. To generalize the intended target to other relatable targets, this assay endpoint is annotated to the cyp intended target family, where the subfamily is xenobiotic metabolism.
Binding assays used specific radioligands (tritiated, iodinated) with non-radioactive competitive displacement ligands in agonist or antagonist protocols (as indicated) and various reference compounds and inhibitors to titrate specific binding to receptors and transporters. Most enzyme assays (CYPs, kinases, phosphatases, proteases, HDACs) used recombinant protein and specific substrates (fluorescence mostly, some colorimetric and radioactive) and inhibitors, followed by a biochemical separation of substrate and product. All assays for the biochemical HTS were initially run in duplicate at a single concentration (10 uM for CYP450 assays and 25 uM for all others). […] Each assay was run with positive and negative controls, and concurrent controls on every plate. The follow-up (secondary) screen tested active chemical-pairs in concentration series, as well as a few additional assays not tested in the primary screen, some selected negative inactives, and several cases re-run in the concentration series for confirmatory purposes.

Row | SMILES | outcome | AC50
1 | Nc1ccc(N=Nc2ccccc2)cc1 | inactive | 
2 | CCCCCCCCn1sccc1=O |  | 5.97 µM (active)
3 | N#CC(Br)(Br)C(N)=O | inactive | 
4 | c1ccc2c(c1)-c1cccc3cccc-2c13 |  | 7.21 µM (active)
5 | CCOC(=O)[C@]1(c2ccccc2)Oc2ccccc2[C@@H]1N |  | 5.07 µM (active)
6 | Cc1cccc(N)c1N |  | 6.94 µM (active)
7 | COP(=S)(OC)SCN1C(=O)c2ccccc2C1=O |  | 3.71 µM (active)
8 | O=C(Nc1ccccc1)c1ccccc1I | inactive | 
9 | O=[N+]([O-])C(Br)(CO)CO |  | 3.15 µM (active)
10 | CC(C)COC(=O)c1ccccc1C(=O)OCC(C)C |  | 7.52 µM (active)
11 | CN(C)C(=O)Nc1ccc(Cl)cc1 |  | 6.62 µM (active)
12 | Oc1ccc2ccc3cccc4ccc1c2c34 |  | 0.275 µM (active)
13 | CCOc1cccc(C2(N3CCN(c4ccccc4)CC3)CCC(C)CC2)c1 (stereo not drawn) | inactive | 
14 | Nc1ccc(Cl)cc1N |  | 7.31 µM (active)
15 | CCCCOC(=O)c1ccccc1C(=O)OCc1ccccc1 |  | 6.71 µM (active)
16 | CC(C)(C)C(O)(CCc1ccc(Cl)cc1)Cn1cncn1 (stereo not drawn) | inactive | 
17 | Cc1cc(N=Nc2ccccc2C)ccc1N |  | 0.858 µM (active)
18 | [Cl-].[Cl-].[Hg+2] |  | 0.998 µM (active)
